# RORgamma inh: qHTS for inhibitors of ROR gamma transcriptional activity; Nuclear receptor ROR-gamma (Mus musculus), P51450; Drosophila S2 Gal4-RORgamma UAS-luciferase reporter, 20 h; Potency, µM (highest dose often 53.6 µM), inactives show at the top dose activity change, negative = inhibition, usual class: inhibitors; 5.4% of 310,000 active; AID 2551, 2010; also: potency is read from the fitted curve at half-maximal effect; % is scaled to controls: 0 for no effect and ±100 for the full control effect; nearly all actives have a fitted effect of over 60% in size
#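 Stable Schneider cell line, Gal4 DNA-binding domain fused to ROR gamma, UAS-luciferase. Cmpd 1 hr RT → CuSO4 700 uM final → 20 hr RT → luciferase reagent 10 min → luminescence.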
# MBNL1 CUG block: qHTS Assay for Inhibitors of MBNL1-poly(CUG) RNA binding. Muscleblind-like protein 1 (Homo sapiens), Q9NR56. TR-FRET MBNL1-His/biotin-(CUG)12 binding, 665/545 ratio. Potency, µM (series often up to 57.5 µM), without a hit: at the top dose activity change, negative = inhibition, most hits filed as inhibitors. 0.036% of 280,000 active; active = well fitted inhibition curve with a large enough effect in the signal ratio, with a control signal flat, not every such curve was filed as active; inconclusive = small, poorly fitted or top-dose-only effect, or effect the other way, or a change in a side signal; inactive = no such curve, though single readings can be large or run the other way; the % refers to the signal ratio; also: potency is read from the fitted curve at half-maximal effect; % is scaled to controls: 0 for no effect and ±100 for the full control effect
#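 Compound titration spanned 92 nM–58 uM against the MBNL1-His/biotin-(CUG)12 complex. After 60 min at room temperature with 5 nM streptavidin-XL665 and 0.055 ng/ul terbium anti-His, ratiometric 665/545 nm emission (Ex 340 nm) normalized to controls.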
# CBFb RUNX1 block: qHTS Assay for Compounds Blocking the Interaction Between CBF-beta and RUNX1 for the Treatment of Acute Myeloid Leukemia | Runt-related transcription factor 1 (Homo sapiens) + Core-binding factor subunit beta … | AlphaScreen CBFb-His/RUNX1-biotin binding, biochemical | Potency, µM (titrated, usually from 59.8 µM), inactives show at the top dose activity, negative = inhibition, most hits filed as inhibitors | 230,000 tested, under 10 active | AID 1477, 2009; also: % of control where 0% means no effect
#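 Bead-based AlphaScreen assay; binding partners His-tagged CBF-beta and biotinylated RUNX1 at 30 nM each. Compound exposure 15 min after a 20-min protein preincubation; bead step 90 min; all steps at room temperature.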
# Six1-Eya2 blk: qHTS Assay for Inhibitors of the Six1/Eya2 Interaction; activity change, % (no concentration beside the values); 0.56% of 360,000 active; AlphaScreen GST-Six1/His-Eya2 binding, biochemical; hits give low values; Homeobox protein SIX1 (Homo sapiens) + Protein phosphatase EYA2 (Homo sapiens), …; in the data active = activity change below about -65%; inconclusive = mostly about -30% to -63%; also: % is scaled to controls: 0 for no effect and ±100 for the full control effect
# Target sequence (O00167 whole entry, looked up): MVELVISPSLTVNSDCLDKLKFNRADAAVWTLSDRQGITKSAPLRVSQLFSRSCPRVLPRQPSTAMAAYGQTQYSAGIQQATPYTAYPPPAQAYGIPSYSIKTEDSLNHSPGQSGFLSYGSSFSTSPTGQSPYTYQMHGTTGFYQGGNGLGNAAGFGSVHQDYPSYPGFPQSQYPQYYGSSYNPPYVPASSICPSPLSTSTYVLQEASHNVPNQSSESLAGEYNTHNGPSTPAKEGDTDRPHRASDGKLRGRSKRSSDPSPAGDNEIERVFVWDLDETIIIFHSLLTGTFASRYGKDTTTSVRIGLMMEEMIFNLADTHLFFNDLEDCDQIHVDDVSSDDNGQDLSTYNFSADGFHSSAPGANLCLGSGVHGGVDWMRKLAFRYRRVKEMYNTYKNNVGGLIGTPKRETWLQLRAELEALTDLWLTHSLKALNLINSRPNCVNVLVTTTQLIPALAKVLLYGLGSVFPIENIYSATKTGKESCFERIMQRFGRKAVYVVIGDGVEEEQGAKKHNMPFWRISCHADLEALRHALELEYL
# Target sequence (Q15475 whole entry, looked up): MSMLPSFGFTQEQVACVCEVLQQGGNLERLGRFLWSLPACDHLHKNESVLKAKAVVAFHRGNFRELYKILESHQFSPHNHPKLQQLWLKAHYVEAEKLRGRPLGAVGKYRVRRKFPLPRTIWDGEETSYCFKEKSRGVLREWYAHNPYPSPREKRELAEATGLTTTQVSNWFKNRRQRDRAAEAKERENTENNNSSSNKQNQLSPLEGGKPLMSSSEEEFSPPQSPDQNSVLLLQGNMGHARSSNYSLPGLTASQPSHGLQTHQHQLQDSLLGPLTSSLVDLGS
#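 Homogeneous AlphaScreen proximity assay pairing GST-Six1 with His-tagged Eya2 (added as 5X mix: 250 nM and 500 nM) in 50 mM Tris pH 8.0, 300 mM NaCl, 1 mM TCEP. Glutathione donor and nickel acceptor beads; 1 h, 37 °C, dark.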
# CtBP-E1A inh: qHTS Assay for Inhibitors of the CtBP/E1A Interaction | AlphaScreen GST-E1A/His-CtBP binding, 1536-well; hits give low values | activity change, % (concentration not given with the values) | 0.49% of 340,000 active; in the data active = activity change below about -65%; inconclusive = mostly about -30% to -63%; also: % is scaled to controls: 0 for no effect and ±100 for the full control effect
#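 AlphaScreen with 125 nM GST-E1A and 125 nM His-CtBP (5X stocks) in Tris pH 8.0, 300 mM NaCl, BSA, Tween 20, TCEP. Compounds preincubated 2 h at 37 deg C, then glutathione donor/nickel acceptor beads added for 1 h at 37 deg C in dark.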
# VP16 counter: VP16 counterscreen qHTS for inhibitors of ROR gamma transcriptional activity; 3.5% of 310,000 active; Potency, µM (titrated, usually from 53.6 µM), inactives show at the highest dose activity, negative = inhibition, usual class: inhibitors; Drosophila S2 Gal4-VP16 UAS-luciferase, luminescence, 20 h; AID 2546, 2010;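 also: Gal4-VP16 expression switched on by copper sulfate through the metallothionein promoter; potency is read from the fitted curve at half-maximal effect; % is scaled to controls: 0 for no effect and ±100 for the full control effect; nearly all actives have a fitted effect of over 50% in size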
# * marks the source's active call; other numbers are inactive results; i = inactive; ? = inconclusive; / = not tested or not shown; [ ] = remark or other dose. This is a sample that favours compounds with a hit; in the whole collection about 5.5% have one here. Unless noted, calls follow the shape of the dose curve; as a rule, active = well fitted curve in the direction sought with a large enough effect; inconclusive = small, poorly fitted or top-dose-only effect, or another doubt; inactive = no such curve, though single readings can be large; an effect the other way counts as inactive or inconclusive.
SMILES,RORgamma inh,MBNL1 CUG block,CBFb RUNX1 block,Six1-Eya2 blk,CtBP-E1A inh,VP16 counter
CCN(CC)c1ccc(/C=N/NC(=O)C2CC2)cc1,9%,?,/,-2,-15,18%
O=C(NC(=S)Nc1ccc(NC(=O)c2ccco2)cc1)c1ccccc1,-21%,-5%,-3%,-8,-10,-5%
COc1c(/C=N/NC(N)=S)c(C)nn1-c1ccccc1,7.1µM*,-8%,-1%,-7,-18,?
CC(C)(C)c1ccccc1NC(=S)NC1CCCC1,4.5µM*,-6%,/,-3,-9,3.5µM*
Clc1c(CSc2nc3ccccc3o2)nc2ccccn12,?,-5%,-5%,0,/,7.1µM*
NNC(=S)NCc1ccccc1,2.8µM*,-18%,-3%,0,3,10µM*
Nc1nonc1-n1nnc(C(=O)N/N=C/c2ccoc2)c1CSc1ccccc1,16µM*,?,/,3,/,?
CC[C@H](C)[C@@H](NC(=O)O[C@@H]1Cc2cc(OC)ccc2O[C@H]1c1cccc(OC)c1)C(=O)OC,-1%,/,5%,/,/,4%
O=C(Nc1nccs1)c1cc2c(s1)-c1ccccc1OC2,5µM*,2%,23%,15,11,4.5µM*
COc1c(/C=N/Nc2nc(N3CCCCC3)nc(N3CCCCC3)n2)cccc1[N+](=O)[O-],0.32µM*,0%,-1%,-2,3,14%
COc1ccc(C(C)(NC(C)=O)c2nc(-c3ccc(F)c(Cl)c3)cs2)cc1 (stereo unspecified),/,/,/,2,-23,/
C#C[C@]1(O)CC[C@H]2[C@H]3[C@H](CC[C@@]21C)C1=C(CC(=O)CC1)C[C@@H]3C,-4%,/,/,/,/,-3%
Cc1cc(NC(=O)COC(=O)C2CCN(S(=O)(=O)c3c(Cl)cccc3Cl)CC2)no1,5µM*,-3%,1%,4,0,-5%
Cc1ccc(-n2cc(CN3CCC(CO)(Cc4ccccc4)CC3)cn2)cc1,4%,-7%,6%,/,/,4%
CC(C)Cn1c(-c2ccncc2)n[nH]c1=S,?,-4%,4%,9,5,0%
c1coc(-c2cc3nc(NCc4ccc5c(c4)OCO5)ccn3n2)c1,/,/,/,-27,?,/
OC[C@@H](O)C(O[C@@H]1O[C@@H](CO)[C@H](O)[C@H](O)[C@H]1O)[C@H](O)[C@@H](O)CO (stereo partly specified),-19%[10 µM],/,/,/,/,7%
CCOc1cccc(-c2cc(-c3n[nH]c(=S)n3CC)c3ccccc3n2)c1,0.13µM*,22%,2%,-13,-26,?
CCNC(=O)C1(C)CCN(Cc2cccc(Oc3ccccc3)c2)C1 (stereo unspecified),/,/,/,6,1,/
C/C(=N/NC(=O)c1cc(C(C)C)[nH]n1)c1cccs1,?,?,-2%,0,2,-47%
COC(=O)[C@H]1O[C@@H](c2cc(OC)c(C)c(OC)c2OCc2ccccc2)[C@H](C)[C@@H]2O[C@]12C,19%,/,0%,/,/,6%
COc1ccc(/C=N\NC(=O)c2ccccc2)cc1COc1ccc(F)cc1,18µM*,?,/,-1,-1,11µM*
CCCCOC(=O)c1cc2c(cn1)[nH]c1ccccc12,16µM*,/,-3%,/,/,32µM*
CC(C)NC(=O)N1CC2(CCN(C(=O)c3ccncc3)CC2)C1,-20%,/,/,/,/,-6%
O=c1c(Cl)c(Cl)cnn1Cc1ccccc1Cl,1.1µM*,i,5%,-5,5,?
SMILES,RORgamma inh,MBNL1 CUG block,CBFb RUNX1 block,Six1-Eya2 blk,CtBP-E1A inh,VP16 counter
Cc1cccc2c1cnn2C(=O)CCC(=O)NCc1ccc(F)cc1,0%,2%,/,4,4,-6%
COc1ccccc1N(CC(=O)NC1CCCC1)C(=O)c1oc(C(C)(C)C)cc1C,13µM*,-4%,-1%,-3,0,-2%
CC(C)N(C(=S)NC1CCCCC1)c1ccccc1,11µM*,4%,13%,/,/,?
CCCCc1ccc(NC(=S)NCC2CCCO2)cc1 (stereo unspecified),2.8µM*,-5%,11%,-9,2,?
OCc1c(OCc2cccc(F)c2)ccc2ccccc12,23%,21%,/,2,/,?
O=C(/C=C/c1ccco1)Nc1ccccc1C(=O)O,?,?,?,-25,-21,?
CC(=O)C1(O)Cc2c(O)c3c(c(O)c2C(OC2CC(N)C(O)C(C)O2)C1)C(=O)c1c(O)cccc1C3=O (stereo unspecified),11µM*,/,/,/,/,?
Cc1ccc(/C=N/NC(=O)Cc2cccs2)o1,?,?,2%,4,2,35µM*
Cc1cccc(N=C2NC(=O)/C(=C/c3cccs3)S2)c1,?,24%,12%,-15,-14,13µM*
C=C(C)C1CC=C(C)/C(=N/NC(=O)c2cccc([N+](=O)[O-])c2)C1 (stereo unspecified),-32%,?,0%,-4,2,2%
CCC/C(=N\NC(=O)C1CCCC1)c1ccccc1,17%,0%,/,8,6,6%
CCOc1ccc(NC(=O)COC(=O)c2ccc3ncsc3c2)cc1OCC,/,/,/,-24,-4,/
O=C(/C(=C(\O)c1ccccc1)c1ncc[nH]1)c1ccccc1,13µM*,/,0%,-2,-9,?
COc1cccc(/C=N\n2c(C)nnc2C)c1OC,-34%,7%,1%,-1,5,-8%
CCc1nnc(NC(=O)C2Cc3ccccc3CN2S(=O)(=O)CC)s1 (stereo unspecified),-21%,0%,24%,-7,-7,4%
Cc1cc(C)n(-c2nc(NCC(C)O)c3c4c(sc3n2)CCCC4)n1 (stereo unspecified),?,22%,-18%,6,-1,1µM*
O=C(NCc1ccccc1)C(c1ccncc1)N(C(=O)c1csnn1)c1ccccc1F (stereo unspecified),7%,-3%,/,7,8,11%
CCN1C(=O)[C@H]2[C@@H](c3ccc(Cl)cc3)N3C(=O)CN(CCOC)C(=O)[C@@]3(Cc3ccccc3)[C@H]2C1=O,6%,1%,/,-22,3,1%
COc1cc2c(cc1OC)CN(c1ccc([N+](=O)[O-])cc1Cl)CC2,?,?,2%,?,?,18µM*
O=C(NN=C1CCCC1)c1[nH]c2ccc(Cl)cc2c1-c1ccccc1,11µM*,/,1%,-3,-3,?
